Experimental data as given in PubChem BioAssay (Tox21).
Several values for one entry are separate records, joined by “and”; a condition that tells them apart may be missing. Equal entries are not always repeated. Records with an inconclusive call do not appear. Entries that show only a call come without a potency. A structure can be active in one record and inactive in another. Activity calls are given as the source filed them. Unless noted, calls come from the whole dose curve.

Legend:
[1] = qHTS assay to identify small molecule antagonists of the vitamin D receptor (VDR) signaling pathway - cell viability counter screen (AID 743225; active = well fitted curve in the direction sought with a large enough effect in the repeat runs; an effect the other way counts as inactive or inconclusive; note: nearly all actives have a fitted effect of over 50% in size)
Procedure, shortened: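 VDR-bla HEK 293T cells, 4 h pre-incubation at 37C, then compound plus 1-alpha,25-dihydroxyvitamin D3 (3 nM final) for 16 h. After the beta-lactamase FRET read, CellTiter-Glo was added to the same wells; luminescence after 30 min at room temperature.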

[2] = qHTS assay to identify small molecule agonists of the NFkB signaling pathway - cell viability counter screen (AID 1159515); note: series mostly up to about 61 µM; nearly all actives have a fitted effect of over 55% in size
Procedure, shortened: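 Parallel cytotoxicity counter screen in ME-180 cells carrying an NFkB-response-element beta-lactamase reporter, 2,000 cells/well. Compound exposure lasted 5 hr at 37 C, 5% CO2. Cell viability was quantified by CellTiter-Glo luminescence.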

[3] = qHTS assay to identify small molecule agonists of the endoplasmic reticulum stress response signaling pathway (AID 1159516; active = well fitted activation curve with a large enough effect in the signal ratio in the repeat runs, not every such curve was filed as active; the % refers to the signal ratio; note: potency is the fitted concentration of half-maximal effect)
Procedure, shortened: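 Using a HeLa line with an ESRE-driven beta-lactamase gene, agonist activity was measured by FRET substrate fluorescence (460 and 530 nm emission) after cells were treated with compounds for 5 hr at 37 C and 5% CO2.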

[4] = qHTS assay to identify small molecule agonists of the endoplasmic reticulum stress response signaling pathway - cell viability counter screen (AID 1159517);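 note: HeLa cells carrying an ER stress response element beta-lactamase reporter; series mostly up to about 61 µM; nearly all actives have a fitted effect of over 50% in size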
Procedure, shortened: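 In parallel with the ESRE reporter read, cytotoxicity was scored by CellTiter-Glo luminescence (30 min, room temperature) on HeLa ESRE-bla cells dosed for 5 hr.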

[5] = qHTS assay to identify small molecule antagonists of the retinoid-related orphan receptor gamma (ROR-gamma) signaling pathway - cell viability counter screen (AID 1159520; active = well fitted curve in the direction sought with a large enough effect in the repeat runs; an effect the other way counts as inactive or inconclusive; note: nearly all actives have a fitted effect of over 50% in size)
Procedure, shortened: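 Tet-on ROR gamma CHO cells were given compounds for 2 hr, then doxycycline hyclate at 1 uM final, and incubated 16 hr at 37 C. Viability was measured as ATP content by CellTiter-Glo luminescence.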

[6] = qHTS assay to identify small molecule agonists of the AP-1 signaling pathway - cell viability counter screen (AID 1159525); note: nearly all actives have a fitted effect of over 55% in size
Procedure, shortened: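 Same-well cytotoxicity counter screen of the Tox21 10K library in ME-180 cells. The readout is ATP-dependent luminescence after 5 h compound treatment. Data are normalised to DMSO and tetra n-octyl ammonium bromide controls.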

[7] = qHTS assay to identify small molecule agonists of the AP-1 signaling pathway (AID 1159526)
[8] = target: Retinoic acid receptor RXR-alpha (Homo sapiens) (UniProt P19793); experiment: qHTS assay to identify small molecule agonists of the RXR signaling pathway (AID 1159527); note: nearly all actives have a fitted effect of over 35% in size; note: potency is the fitted concentration of half-maximal effect
Retinoic acid receptor RXR-alpha (Homo sapiens), sequence (P19793 whole entry, looked up): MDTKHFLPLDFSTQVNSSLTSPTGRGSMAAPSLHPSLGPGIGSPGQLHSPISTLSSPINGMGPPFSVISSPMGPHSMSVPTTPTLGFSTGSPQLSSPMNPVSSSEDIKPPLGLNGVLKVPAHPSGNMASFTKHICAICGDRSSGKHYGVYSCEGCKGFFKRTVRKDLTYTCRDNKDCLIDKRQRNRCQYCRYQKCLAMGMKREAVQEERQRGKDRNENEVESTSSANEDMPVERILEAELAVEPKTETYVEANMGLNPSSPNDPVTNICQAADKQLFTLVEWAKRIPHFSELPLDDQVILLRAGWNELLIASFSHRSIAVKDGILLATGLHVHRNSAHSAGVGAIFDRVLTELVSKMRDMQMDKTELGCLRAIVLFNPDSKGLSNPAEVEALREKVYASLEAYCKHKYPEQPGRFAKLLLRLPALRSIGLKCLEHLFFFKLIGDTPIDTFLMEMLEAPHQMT
Procedure, shortened: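 GeneBLAzer RXR-alpha-UAS-bla HEK 293T cells in medium with 2% charcoal-stripped FBS, pre-incubated 5 hr at 37 C, then exposed to compounds 16 hr. Beta-lactamase reporter read by FRET substrate, 2 hr room temperature, 460/530 nm emission.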

[9] = qHTS assay to identify small molecule agonists of the vitamin D receptor (VDR) signaling pathway - cell viability counter screen (AID 743224; active = well fitted curve in the direction sought with a large enough effect in the repeat runs; an effect the other way counts as inactive or inconclusive; note: nearly all actives have a fitted effect of over 50% in size; note: potency is the fitted concentration of half-maximal effect)
Procedure, shortened: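 Compounds were pin-transferred onto VDR-bla cells plated 4 h earlier; following 16 h incubation at 37C, cell viability was quantified by CellTiter-Glo luminescence after 30 min at room temperature.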

[10] = target: Nuclear receptor ROR-gamma (Homo sapiens) (UniProt P51449); experiment: qHTS assay to identify small molecule antagonists of the retinoid-related orphan receptor gamma (ROR-gamma) signaling pathway (AID 1159521; active = well fitted curve in the direction sought with a large enough effect in the repeat runs; an effect the other way counts as inactive or inconclusive; note: nearly all actives have a fitted effect of over 50% in size; note: potency is the fitted concentration of half-maximal effect)
Procedure, shortened: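 Tet-on RORγ CHO cells carrying a ROR response element–luciferase reporter were pretreated with compounds for 2 h, then induced with 1 uM (final) doxycycline hyclate for 16 h at 37 C. Antagonism was read as decreased ONE-Glo luminescence.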

SMILES | Potency [1] | Potency [2] | Potency [3] | Potency [4] | Potency [5] | Potency [6] | Potency [7] | Potency [8] | Potency [9] | Potency [10]
C1COCCN1 | inactive | inactive | inactive | inactive | inactive | inactive | inactive | inactive | – | –
CC[C@]12CCCN3CCc4c(n(c5ccccc45)[C@@](O)(C(=O)OC)C1)[C@@H]32 | inactive | – | inactive | inactive | inactive | inactive | – | inactive | inactive | –
Nc1ccc2c(c1)C(=O)c1ccccc1C2=O | inactive | – | inactive | inactive | – | inactive | inactive | inactive | – | inactive
COc1cc([C@H]2Oc3cc([C@H]4Oc5cc(O)cc(O)c5C(=O)[C@@H]4O)ccc3O[C@@H]2CO)ccc1O | inactive | – | inactive | inactive | inactive | inactive | inactive | inactive | inactive | –
C=C[C@H]1CN2CC[C@H]1C[C@@H]2[C@@H](O)c1ccnc2ccc(OC)cc12 | – | – | inactive | inactive | inactive | – | inactive | inactive | – | –
CN(C)/N=N/c1nc[nH]c1C(N)=O | inactive | – | inactive | inactive | inactive | inactive | inactive | inactive | inactive | inactive
CC(=O)Oc1c(C)c(C)c2c(c1C)CC[C@@](C)(CCC[C@H](C)CCC[C@H](C)CCCC(C)C)O2 | inactive | – | inactive | inactive | inactive | – | inactive | inactive | – | inactive
CC(=O)Nc1ccc2c(c1)Cc1cc(NC(C)=O)ccc1-2 | inactive | – | inactive | inactive | inactive | inactive | inactive | inactive | – | –
CC1(C)NC(=O)N(c2ccc([N+](=O)[O-])c(C(F)(F)F)c2)C1=O | inactive | – | inactive | inactive | inactive | inactive | inactive | inactive | inactive | 17.2 µM (active) and 18.8 µM (active)
C=CCNCC=C | inactive | – | inactive | inactive | inactive | inactive | inactive | inactive | – | –
COC(=O)c1ccc(C)cc1 | inactive | – | inactive | inactive | inactive | inactive | inactive | inactive | inactive | inactive
Cc1ccc(C(C)(C)C)c(O)c1 | inactive | – | inactive | inactive | inactive | – | – | inactive | – | inactive
CC/C=C\C/C=C\C/C=C\CCCCCCCC(=O)O | inactive | – | inactive | inactive | inactive | – | inactive | – | inactive and 49 µM (active) | –
CCOC(=O)C(C)Oc1ccc(Oc2cnc3cc(Cl)ccc3n2)cc1 (stereo not given) | inactive | – | inactive | inactive | inactive | – | inactive | – | inactive | inactive
CCc1cccc2c3c([nH]c12)C(CC)(CC(=O)O)OCC3 (stereo not given) | inactive | – | inactive | inactive | inactive | inactive | inactive | inactive | inactive | –
[O-]/[N+](=N\O)c1ccccc1 | inactive | – | inactive | inactive | inactive | inactive | inactive | inactive | inactive | –
CC(=O)[C@H]1CC[C@H]2[C@@H]3CC=C4C[C@@H](O)CC[C@]4(C)[C@H]3CC[C@]12C | inactive | – | inactive | inactive | inactive | inactive | inactive | – | – | 13.7 µM (active)
Cc1ccc(S(=O)(=O)O)cc1C | inactive | – | inactive | inactive | inactive | – | inactive | inactive and 9.77 µM (active) | inactive | –
Cc1ccc(/C(=C\CN2CCCC2)c2ccccn2)cc1 | inactive | – | inactive | inactive | inactive | inactive | – | inactive | – | –
CC(=O)[C@@]1(O)CC[C@H]2[C@@H]3C[C@H](C)C4=CC(=O)C=C[C@]4(C)[C@@]3(F)[C@@H](O)C[C@@]21C | inactive | – | inactive | inactive | inactive | – | inactive | inactive | inactive | –
Brc1nc2ccccc2s1 | inactive | – | inactive | inactive | inactive | – | inactive | inactive | inactive | –
C[C@]12CC[C@@H]3c4ccc(O)cc4CC[C@H]3[C@@H]1CC[C@H]2O | inactive | – | inactive | inactive | inactive | – | – | – | inactive | –
c1ccc2c(c1)ccc1cc3c(ccc4ccccc43)cc12 | inactive | – | 7.67 µM (active) | inactive | inactive | inactive | inactive | inactive | – | inactive
CCC(=O)O[C@H]1[C@H](O[C@@H]2[C@@H](C)[C@H](O[C@H]3C[C@@](C)(OC)[C@@H](O)[C@H](C)O3)[C@@H](C)C(=O)O[C@H](CC)[C@@](C)(O)[C@H](O)[C@@H](C)C(=O)[C@H](C)C[C@@]2(C)O)O[C@H](C)C[C@@H]1N(C)C | inactive | – | inactive | inactive | inactive | inactive | inactive | inactive | – | inactive
c1ccc2cc3ccccc3cc2c1 | inactive | – | 56.7 µM (active) | inactive | inactive | inactive | inactive | inactive | inactive | –
CC(=O)OC(C)C | inactive | – | inactive | – | inactive | – | inactive | inactive | inactive | inactive
CCCCCC=O | inactive | – | inactive | inactive | inactive | inactive | inactive | inactive | inactive | –
O=C(O)CCCC(=O)O | inactive | – | inactive | inactive | inactive | inactive | inactive | inactive | inactive | –
CC1(C)O[C@@H]2C[C@H]3[C@@H]4C[C@H](F)C5=CC(=O)C=C[C@]5(C)[C@@]4(F)[C@@H](O)C[C@]3(C)[C@]2(C(=O)CO)O1 | inactive | – | inactive | inactive | inactive | inactive | inactive | – | – | –
